In PubChem BioAssay:
Several values for one entry are separate records, joined by “and”; a condition that tells them apart may be missing. Equal entries are not always repeated. Activity calls are given as the source filed them.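 The calls were made as follows, unless noted: active = compounds whose cell count with miR-34 switched on is under 0.7 times the count with it off; inactive = the rest.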

Assays:
[1] = viability loss with induced miR-34 in A549 – imaging, A549 dox-inducible miR-34, nuclei and caspase counts, primary screen (AID 1347080); conditions: A549 miR-34 inducible, Hoechst nuclei count, 48 h; also: test concentration not given here
[2] = MELAS cybrid and Rieske KO viability enhancers – cell-based, MELAS cybrids, Rieske KO mouse fibroblasts, CellTiter-Glo, primary screen (AID 1508586;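 active = mean z-score across replicates of 1.96 or higher in either the MELAS or the Rieske mutant cell line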;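 also: test concentration not given here; z relative to plate mean and SD of compound and empty wells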); conditions: low glucose
[3] = galactose survival enhancers in mitochondrial complex I cybrids – cell-based, galactose medium, ATP luminescence, primary screen (AID 1645843;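 active = z-score of at least 1.8 in each of two replicates, scored against plate mean and spread of sample wells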;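 also: positive z means more ATP and so rescue of galactose-driven cybrid death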); conditions: complex I mutant cybrid cells, 72 h, stronger effect = higher value
[4] = stronger effect = lower value, cell number ratio, induced over uninduced
[5] = measured here: relative caspase fold change +Dox/-Dox
[6] = measured here: total cells with miR-34 induction, stronger effect = lower value
[7] = measured here: total cells without miR-34 induction
[8] = MELAS cybrid survival, CellTiter-Glo 48 h, stronger effect = higher value
[9] = Rieske KO mouse fibroblast survival, CellTiter-Glo 72 h

SMILES | fold change [1, 4] | fold change [1, 5] | cell count [1, 6] | cell count [1, 7] | z-score [2, 8] | z-score [2, 9] | z-score [3]
COc1ccccc1-c1noc(Cc2ccc3c(c2)OCO3)n1 | 0.864 (inactive) | 2.45 | 7680 | 8890 | 0.0213 (inactive) | 1.35 | 1.62 (inactive)
O=S(=O)(O)CCN1CCOCC1 | 0.906 (inactive) | 0.601 | 8760 | 9670 | -0.907 (inactive) | -0.75 | 0.715 (inactive)
O=C(O)Cc1c[nH]c2ccccc12 | 0.913 (inactive) | 0.9 | 8300 | 9090 | -0.643 (inactive) | -0.265 | 0.49 (inactive)
CCOC(=O)c1c(C)n[nH]c1C | 0.871 (inactive) | 0.655 | 8840 | 10200 | 0.691 (inactive) | -0.58 | 0.425 (inactive)
CCn1ncc2[nH]c(-c3c(OC(C)C)ccc4ccccc34)nc21 | 0.906 (inactive) | 1.3 | 7700 | 8510 | -0.33 (inactive) | -0.482 | 0.5 (inactive)
CCn1cnc(NC(=O)N(C)Cc2ccc(OC)cc2)n1 | 0.869 (inactive) | 1.63 | 8620 | 9910 | -0.112 (inactive) | -0.365 | 1.77 (inactive)
CCCCNS(=O)(=O)c1ccccc1 | 0.925 (inactive) | 0.335 | 8780 | 9480 | -0.187 (inactive) | 0.108 | 0.175 (inactive)
O=C(O)c1ccc(-c2ccccc2[N+](=O)[O-])o1 | 0.891 (inactive) | 0.452 | 8650 | 9710 | -0.508 (inactive) | -0.463 | 0.32 (inactive)
Cc1ccc2nc(C3CCCN3c3ncc(C)c(-c4cnn(C)c4)n3)[nH]c2c1 (centres undefined) | 0.91 (inactive) | 1.37 | 7980 | 8770 | -0.0346 (inactive) | 0.328 | -0.325 (inactive)
c1ccc2c(c1)OCC(CNc1ncnc3nc[nH]c13)O2 (centres undefined) | 0.786 (inactive) | 0.972 | 6310 | 8020 | -0.539 (inactive) | 0.778 | -0.485 (inactive)
O=C(O)CCCCc1ccccc1 | 0.916 (inactive) | 0.396 | 9010 | 9830 | 0.335 (inactive) | -0.289 | 0.82 (inactive)
CN(C)C(=O)c1cc(-c2[nH]ncc2-c2ccccc2)c[nH]1 | 0.875 (inactive) | 0.578 | 7590 | 8680 | 1.27 (inactive) | 0.199 | -0.655 (inactive)
c1ccc2c(CCc3ccncc3)c[nH]c2c1 | 0.863 (inactive) | 0.826 | 7350 | 8520 | 1.96 (inactive) | -0.242 | -0.71 (inactive)
COc1cccc2c(=O)n(C(C)Cn3cccn3)cnc12 (centres undefined) | 0.936 (inactive) | 1.36 | 9030 | 9650 | -0.113 (inactive) | -1.21 | -0.305 (inactive)
CCn1ncc(NC(=O)Cn2nc(C)c(-c3ccc(-n4cccn4)cc3)c2C)n1 | 0.87 (inactive) | 1.42 | 4370 | 5020 | -1.09 (inactive) | 1.3 | -0.54 (inactive)
NC(=O)NC(CCC(=O)O)C(=O)O (centres undefined) | 0.857 (inactive) | 0.229 | 8940 | 10400 | 0.385 (inactive) | -0.000429 | 0.4 (inactive)
Cc1cc(CN(C)C(=O)c2cc(-c3cnn(C(C)C)c3)nc3cc(F)ccc23)on1 | 0.883 (inactive) | 1.43 | 8520 | 9660 | -1.12 (inactive) | 0.385 | -0.48 (inactive)
CCCn1ncc(NC(=O)Cn2cc(C)c(-c3cccc(Cl)c3)n2)n1 | 0.851 (inactive) | 1.04 | 7170 | 8420 | -0.0413 (inactive) | -0.435 | 1.05 (inactive)
CCOC(=O)c1c(C)nn(-c2ccc(N)cc2)c1C | 0.897 (inactive) | 0.586 | 8580 | 9570 | -0.251 (inactive) | -0.884 | -0.7 (inactive)
Cc1cc(=O)oc2cc(OC3OC(CO)C(O)C(O)C3O)ccc12 (centres undefined) | 0.875 (inactive) | 0.68 | 8660 | 9900 | 0.734 (inactive) | -0.54 | 0.72 (inactive)
CC(c1ncncc1F)[C@](O)(Cn1cncn1)c1ccc(F)cc1F (some centres undefined) | 0.956 (inactive) and 0.928 (inactive) | 2.43 and 0.867 | 9660 and 8390 | 10100 and 9030 | -0.404 (inactive) | 0.698 | 0.71 (inactive)
O=C(Nc1cc(Br)c(O)c(Br)c1)c1ccccc1 | 0.856 (inactive) | 0.708 | 7950 | 9290 | 0.106 (inactive) | -0.271 | 0.2 (inactive)
NS(=O)(=O)c1ccc(C(=O)NCCn2cccn2)cc1 | 0.945 (inactive) | 1.97 | 9500 | 10100 | -0.281 (inactive) | -0.563 | -0.555 (inactive)
Cc1cc(NC(=O)Cn2ncc3cc(-c4ccc(F)c(F)c4)ccc32)n(C)n1 | 0.877 (inactive) | 0.515 | 4810 | 5490 | 0.668 (inactive) | -0.0382 | 0.765 (inactive)
O=C(O)c1ccccc1C(=O)O | 0.874 (inactive) | 0.755 | 8620 | 9850 | -0.0339 (inactive) | -0.338 | 0.455 (inactive)
O=C(O)c1cccc2c(-c3ccccc3)c(-c3ccccc3)[nH]c12 | 0.883 (inactive) | 1.11 | 8700 | 9850 | -0.38 (inactive) | -0.101 | 0.98 (inactive)
O=C(Nc1cccc(-c2nn[nH]n2)c1)c1cccc(F)c1 | 0.949 (inactive) | 0.795 | 8970 | 9450 | 1.21 (inactive) | -0.523 | 0.385 (inactive)
